# A number with no mark means an inactive call. For some of these results: Entries with a potency or affinity are not part of this list. Calls of active or inactive are those of the source. Unless noted, how the calls were made is not given here.
# How the values were obtained:
# [1] = antimalarial activity against Dd2 strain (AID 2302;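 active means growth inhibition above 50% at the single 2 µM test dose, taken to imply half-maximal potency below 2 µM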;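 further: 0% = DMSO untreated growth and 100% = chloroquine plus artemisinin killed control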); settings: P. falciparum Dd2 in RBCs, LDH growth readout, 72 h; at 2 µM; active compounds read high
# [2] = HepG2 cytotoxicity, primary screen, cytotoxicity control for P. falciparum antimalarial project, cell-based, ATP luminescence (AID 2303;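 active means inhibition above 50%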;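 further: 0% = DMSO wells and 100% = digitonin-killed cells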); settings: HepG2 viability, 24-48 h, at 10 µM, active compounds read high
# [3] = target: L-lactate dehydrogenase (Plasmodium falciparum (isolate CDC / Honduras)) (UniProt Q27743); assay: PfLDH activity inhibition – cell lysate, 3D7 strain, counter-screen for P. falciparum growth inhibition project (AID 2304);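 further: 0% = vehicle and 100% = reference inhibitor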; settings: P. falciparum 3D7 crude extract, LDH APAD/NBT absorbance; at 2 µM; active compounds read high
# Chain of L-lactate dehydrogenase (Plasmodium falciparum (isolate CDC / Honduras)) (Q27743 whole entry, looked up): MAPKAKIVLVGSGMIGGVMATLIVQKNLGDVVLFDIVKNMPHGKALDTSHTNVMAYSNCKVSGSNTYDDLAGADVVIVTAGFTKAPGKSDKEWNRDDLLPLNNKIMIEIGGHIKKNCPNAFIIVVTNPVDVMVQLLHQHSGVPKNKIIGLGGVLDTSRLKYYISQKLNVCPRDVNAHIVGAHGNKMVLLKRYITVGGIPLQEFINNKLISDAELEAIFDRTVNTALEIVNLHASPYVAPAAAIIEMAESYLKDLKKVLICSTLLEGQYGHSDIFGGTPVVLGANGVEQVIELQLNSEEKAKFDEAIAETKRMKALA
# [4] = inhibition of 3D7 malaria parasite growth – strain 3D7 (AID 2306);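 further: 0% = DMSO wells and 100% = chloroquine plus artemisinin control wells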; settings: P. falciparum 3D7 erythrocytic growth, LDH absorbance, 72 h; at 2 µM; active compounds read high
# [5] = target: Calcium-dependent protein kinase 1 (Plasmodium falciparum (isolate 3D7)) (UniProt P62344); assay: PfCDPK1 kinase inhibitors, biochemical, TCAMS library (AID 1159585; cut-off not given, nearly all actives have IC50 up to about 0.98 µM;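 further: inhibitors leave more ATP so luminescence rises with inhibition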); settings: recombinant PfCDPK1, Kinase-Glo ATP depletion luminescence
# Chain of Calcium-dependent protein kinase 1 (Plasmodium falciparum (isolate 3D7)) (P62344 whole entry, looked up): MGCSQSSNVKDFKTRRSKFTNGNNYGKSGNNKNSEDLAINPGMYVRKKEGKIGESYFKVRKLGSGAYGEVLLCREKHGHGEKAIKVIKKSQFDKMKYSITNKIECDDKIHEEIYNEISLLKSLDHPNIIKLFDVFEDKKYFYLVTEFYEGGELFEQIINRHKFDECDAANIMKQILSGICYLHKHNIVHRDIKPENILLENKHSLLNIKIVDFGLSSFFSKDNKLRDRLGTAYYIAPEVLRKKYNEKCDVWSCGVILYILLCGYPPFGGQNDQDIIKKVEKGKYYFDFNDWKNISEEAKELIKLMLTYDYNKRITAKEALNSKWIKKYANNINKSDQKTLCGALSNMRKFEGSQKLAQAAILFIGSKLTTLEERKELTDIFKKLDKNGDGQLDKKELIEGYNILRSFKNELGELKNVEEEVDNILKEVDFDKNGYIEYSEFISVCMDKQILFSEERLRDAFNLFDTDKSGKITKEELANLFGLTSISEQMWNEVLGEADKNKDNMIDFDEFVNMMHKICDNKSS
# [6] = target: Plasmodium falciparum protein kinase 6 (PK6, PF3D7_1337100) (UniProt Q8IDW1); assay: PfPK6 kinase inhibitors, biochemical, TCAMS library (AID 1159586); settings: recombinant PfPK6, Kinase-Glo ATP depletion luminescence
# Chain of Plasmodium falciparum protein kinase 6 (PK6, PF3D7_1337100) (Q8IDW1 1-305): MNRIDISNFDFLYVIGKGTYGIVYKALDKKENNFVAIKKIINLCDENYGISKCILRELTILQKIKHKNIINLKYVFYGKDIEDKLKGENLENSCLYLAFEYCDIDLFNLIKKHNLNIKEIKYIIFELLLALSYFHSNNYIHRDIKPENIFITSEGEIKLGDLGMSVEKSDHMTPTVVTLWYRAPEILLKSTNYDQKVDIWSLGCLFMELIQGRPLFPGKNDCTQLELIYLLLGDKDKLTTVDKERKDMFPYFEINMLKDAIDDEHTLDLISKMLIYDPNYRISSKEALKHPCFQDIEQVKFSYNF
# [7] = target: Protein kinase 7 (PK7), Plasmodium falciparum 3D7 (PF3D7_0213400) (UniProt Q7YTF7); assay: inhibition of Plasmodium PK7 catalytic activity – biochemical, TCAMS antimalarial set, Kinase-Glo luminescence (AID 1159587); settings: recombinant PfPK7, Kinase-Glo ATP depletion luminescence
# Chain of Protein kinase 7 (PK7), Plasmodium falciparum 3D7 (PF3D7_0213400) (Q7YTF7 1-343): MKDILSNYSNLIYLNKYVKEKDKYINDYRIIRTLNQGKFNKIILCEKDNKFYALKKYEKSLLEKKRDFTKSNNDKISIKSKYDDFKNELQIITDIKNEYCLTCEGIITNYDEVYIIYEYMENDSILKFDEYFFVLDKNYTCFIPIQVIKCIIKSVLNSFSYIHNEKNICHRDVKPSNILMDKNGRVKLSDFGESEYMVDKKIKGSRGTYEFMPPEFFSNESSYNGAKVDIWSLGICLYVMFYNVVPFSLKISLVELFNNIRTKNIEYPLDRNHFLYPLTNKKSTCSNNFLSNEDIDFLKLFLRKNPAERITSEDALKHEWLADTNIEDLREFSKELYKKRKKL
# [8] = target: Calcium-dependent protein kinase 4 (Plasmodium falciparum (isolate 3D7)) (UniProt Q8IBS5); assay: PfCDPK4 kinase inhibitors, biochemical, TCAMS library (AID 1159588; cut-off not given, nearly all actives have IC50 up to about 0.91 µM); settings: recombinant PfCDPK4, Kinase-Glo ATP depletion luminescence
# Chain of Calcium-dependent protein kinase 4 (Plasmodium falciparum (isolate 3D7)) (Q8IBS5 whole entry, looked up): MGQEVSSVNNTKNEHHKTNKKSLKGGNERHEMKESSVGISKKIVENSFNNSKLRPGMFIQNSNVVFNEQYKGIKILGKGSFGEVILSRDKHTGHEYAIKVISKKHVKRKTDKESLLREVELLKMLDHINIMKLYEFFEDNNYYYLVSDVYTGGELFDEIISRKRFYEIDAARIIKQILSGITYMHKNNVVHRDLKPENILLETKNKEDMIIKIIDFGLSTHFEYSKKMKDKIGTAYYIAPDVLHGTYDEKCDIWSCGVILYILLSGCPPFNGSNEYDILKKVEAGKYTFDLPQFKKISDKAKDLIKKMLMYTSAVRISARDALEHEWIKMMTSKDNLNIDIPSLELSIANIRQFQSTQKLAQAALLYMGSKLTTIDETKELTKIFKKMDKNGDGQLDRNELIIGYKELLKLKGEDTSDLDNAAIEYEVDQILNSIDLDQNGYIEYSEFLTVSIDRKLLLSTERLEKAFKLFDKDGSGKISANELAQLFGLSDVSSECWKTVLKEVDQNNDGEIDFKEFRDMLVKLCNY
SMILES,growth inhibition [1],inhibition [2],inhibition [3] [%],growth inhibition [4],outcome [5],outcome [6],outcome [7],outcome [8]
CN1CCC(C(=O)N(Cc2ccc(-c3ccc(CNCCc4ccccc4)cn3)cc2)Cc2cccc(F)c2)CC1,80% (active),30%,-4,90% (active),inactive,inactive,inactive,inactive
O=C(Cc1cccc(Cl)c1)Nc1cccc(-c2c[nH]c3nc(Nc4ccccc4)ncc23)c1,70% (active),5%,-2,99% (active),inactive,inactive,inactive,inactive
Cc1cccc(C)c1OC(=O)[C@@H](C)[C@@H](O)C1(Sc2ccccc2)CCN(C)CC1,92% (active),23%,1,98% (active),inactive,inactive,inactive,inactive
Cc1[nH]c(C)c(C2CCC(c3ccc(Cl)cc3)CC2)c(=O)c1Cl (stereo not given),97% (active),37%,-9,98% (active),inactive,inactive,inactive,inactive
COc1ccc(-c2cccc(NC(=O)c3cccc(C#N)c3)c2)cc1CN1CCCN(C)CC1,99% (active),22%,-4,101% (active),inactive,inactive,inactive,inactive
CCn1ccc2c(N3CCCCS3(=O)=O)cc(C(=O)N[C@@H](Cc3ccccc3)[C@H](O)CNC3CCCCC3)cc21,98% (active),1%,1,98% (active),inactive,inactive,inactive,inactive
COc1c(C2CCN(CCCCNC(=O)c3ccc(-c4ccc(C#N)cc4)nc3)CC2)ccc2c1CCCC2,67% (active),54% (active),-2,95% (active),inactive,inactive,inactive,inactive
O=C(Nc1ccccc1)N(Cc1cccc(-c2cccc(CNCc3ccc4c(c3)OCO4)c2)c1)C1CCN(Cc2ccccc2)CC1,84% (active),96% (active),0,101% (active),inactive,inactive,inactive,inactive
Cc1cc(-c2cccc(CNC3CCCC3)c2)ccc1S(=O)(=O)NCCN1CCCC1,7%,38%,2,81% (active),inactive,inactive,inactive,inactive
O=C(Nc1cccc(CN2CCN(Cc3ccc(O)cc3)CC2)c1)c1ccc(-c2ccccc2)cc1,67% (active),40%,1,101% (active),inactive,inactive,inactive,inactive
Cc1ccc(S(=O)(=O)N(C)c2ccccc2C(=O)Nc2ccccc2Oc2ccccc2)cc1,90% (active),5%,3,98% (active),inactive,inactive,inactive,inactive
OCC1CCN(Cc2ccc(-c3cccc(-c4nc5ccc(C(F)(F)F)cc5[nH]4)c3)cc2)CC1,73% (active),19%,-4,99% (active),inactive,inactive,inactive,inactive
Oc1c(C(Nc2nc3ccccc3s2)c2ccccc2)ccc2cccnc12 (stereo not given),83% (active),45%,-4,95% (active),inactive,inactive,inactive,inactive
COc1cc(F)c2ncc(Cl)c(CCN3CCC(NCc4cc5c(cn4)OCCO5)CC3)c2c1,57% (active),2%,-1,89% (active),inactive,inactive,inactive,inactive
CC(C)CNC(=O)c1cncc(-c2ccc(CNCCCc3ccccc3)cc2)c1,73% (active),28%,-6,101% (active),inactive,inactive,inactive,inactive
NC1CCN(c2nc(NCCCc3ccc(O)cc3)nc(NCc3ccccc3-c3ccc(C(F)(F)F)cc3)n2)CC1,88% (active),15%,1,101% (active),inactive,inactive,inactive,inactive
Fc1ccc2nc(-c3ccc(-c4ccc(CN5CCN(c6ccncc6)CC5)cc4)cc3)[nH]c2c1,101% (active),37%,6,102% (active),inactive,inactive,inactive,inactive
Cc1cccc2[nH]c(-c3cccc(-c4ccc(NC(=O)NCc5cccc(F)c5)cc4)c3)nc12,83% (active),40%,-4,101% (active),inactive,inactive,inactive,inactive
O=C(NC1CC1)c1ccc(N2CCCCN2CCc2ccccc2)c(C(F)(F)F)c1,84% (active),-9%,-4,98% (active),inactive,inactive,inactive,inactive
CN1CCN(CCCNCc2ccccc2-c2cccc(CNCc3ccc4c(c3)OCO4)c2)CC1,7%,34%,-1,102% (active),inactive,inactive,inactive,inactive

# From PubChem BioAssay
